Reference: the supplement of paper PMC11732987, “Enantioselective OTUD7B fragment discovery through chemoproteomics screening and high-throughput optimisation” (Communications Chemistry, 2025)

Key:
Assay in all cases: log2 ratio of Biotin-Ahx-Ub-VS probe labelling (fragment/DMSO); higher = less target engagement (more negative = stronger competition), active = hit call of the paper (q ≤ 0.05, log2 ratio ≤ -1)
Details in all cases: compound concentration: 200 uM; treatment time: 3 h
USP34 = USP34 (UniProt Q70CQ2)
USP34, sequence (Q70CQ2 whole entry, the tested form may be a part): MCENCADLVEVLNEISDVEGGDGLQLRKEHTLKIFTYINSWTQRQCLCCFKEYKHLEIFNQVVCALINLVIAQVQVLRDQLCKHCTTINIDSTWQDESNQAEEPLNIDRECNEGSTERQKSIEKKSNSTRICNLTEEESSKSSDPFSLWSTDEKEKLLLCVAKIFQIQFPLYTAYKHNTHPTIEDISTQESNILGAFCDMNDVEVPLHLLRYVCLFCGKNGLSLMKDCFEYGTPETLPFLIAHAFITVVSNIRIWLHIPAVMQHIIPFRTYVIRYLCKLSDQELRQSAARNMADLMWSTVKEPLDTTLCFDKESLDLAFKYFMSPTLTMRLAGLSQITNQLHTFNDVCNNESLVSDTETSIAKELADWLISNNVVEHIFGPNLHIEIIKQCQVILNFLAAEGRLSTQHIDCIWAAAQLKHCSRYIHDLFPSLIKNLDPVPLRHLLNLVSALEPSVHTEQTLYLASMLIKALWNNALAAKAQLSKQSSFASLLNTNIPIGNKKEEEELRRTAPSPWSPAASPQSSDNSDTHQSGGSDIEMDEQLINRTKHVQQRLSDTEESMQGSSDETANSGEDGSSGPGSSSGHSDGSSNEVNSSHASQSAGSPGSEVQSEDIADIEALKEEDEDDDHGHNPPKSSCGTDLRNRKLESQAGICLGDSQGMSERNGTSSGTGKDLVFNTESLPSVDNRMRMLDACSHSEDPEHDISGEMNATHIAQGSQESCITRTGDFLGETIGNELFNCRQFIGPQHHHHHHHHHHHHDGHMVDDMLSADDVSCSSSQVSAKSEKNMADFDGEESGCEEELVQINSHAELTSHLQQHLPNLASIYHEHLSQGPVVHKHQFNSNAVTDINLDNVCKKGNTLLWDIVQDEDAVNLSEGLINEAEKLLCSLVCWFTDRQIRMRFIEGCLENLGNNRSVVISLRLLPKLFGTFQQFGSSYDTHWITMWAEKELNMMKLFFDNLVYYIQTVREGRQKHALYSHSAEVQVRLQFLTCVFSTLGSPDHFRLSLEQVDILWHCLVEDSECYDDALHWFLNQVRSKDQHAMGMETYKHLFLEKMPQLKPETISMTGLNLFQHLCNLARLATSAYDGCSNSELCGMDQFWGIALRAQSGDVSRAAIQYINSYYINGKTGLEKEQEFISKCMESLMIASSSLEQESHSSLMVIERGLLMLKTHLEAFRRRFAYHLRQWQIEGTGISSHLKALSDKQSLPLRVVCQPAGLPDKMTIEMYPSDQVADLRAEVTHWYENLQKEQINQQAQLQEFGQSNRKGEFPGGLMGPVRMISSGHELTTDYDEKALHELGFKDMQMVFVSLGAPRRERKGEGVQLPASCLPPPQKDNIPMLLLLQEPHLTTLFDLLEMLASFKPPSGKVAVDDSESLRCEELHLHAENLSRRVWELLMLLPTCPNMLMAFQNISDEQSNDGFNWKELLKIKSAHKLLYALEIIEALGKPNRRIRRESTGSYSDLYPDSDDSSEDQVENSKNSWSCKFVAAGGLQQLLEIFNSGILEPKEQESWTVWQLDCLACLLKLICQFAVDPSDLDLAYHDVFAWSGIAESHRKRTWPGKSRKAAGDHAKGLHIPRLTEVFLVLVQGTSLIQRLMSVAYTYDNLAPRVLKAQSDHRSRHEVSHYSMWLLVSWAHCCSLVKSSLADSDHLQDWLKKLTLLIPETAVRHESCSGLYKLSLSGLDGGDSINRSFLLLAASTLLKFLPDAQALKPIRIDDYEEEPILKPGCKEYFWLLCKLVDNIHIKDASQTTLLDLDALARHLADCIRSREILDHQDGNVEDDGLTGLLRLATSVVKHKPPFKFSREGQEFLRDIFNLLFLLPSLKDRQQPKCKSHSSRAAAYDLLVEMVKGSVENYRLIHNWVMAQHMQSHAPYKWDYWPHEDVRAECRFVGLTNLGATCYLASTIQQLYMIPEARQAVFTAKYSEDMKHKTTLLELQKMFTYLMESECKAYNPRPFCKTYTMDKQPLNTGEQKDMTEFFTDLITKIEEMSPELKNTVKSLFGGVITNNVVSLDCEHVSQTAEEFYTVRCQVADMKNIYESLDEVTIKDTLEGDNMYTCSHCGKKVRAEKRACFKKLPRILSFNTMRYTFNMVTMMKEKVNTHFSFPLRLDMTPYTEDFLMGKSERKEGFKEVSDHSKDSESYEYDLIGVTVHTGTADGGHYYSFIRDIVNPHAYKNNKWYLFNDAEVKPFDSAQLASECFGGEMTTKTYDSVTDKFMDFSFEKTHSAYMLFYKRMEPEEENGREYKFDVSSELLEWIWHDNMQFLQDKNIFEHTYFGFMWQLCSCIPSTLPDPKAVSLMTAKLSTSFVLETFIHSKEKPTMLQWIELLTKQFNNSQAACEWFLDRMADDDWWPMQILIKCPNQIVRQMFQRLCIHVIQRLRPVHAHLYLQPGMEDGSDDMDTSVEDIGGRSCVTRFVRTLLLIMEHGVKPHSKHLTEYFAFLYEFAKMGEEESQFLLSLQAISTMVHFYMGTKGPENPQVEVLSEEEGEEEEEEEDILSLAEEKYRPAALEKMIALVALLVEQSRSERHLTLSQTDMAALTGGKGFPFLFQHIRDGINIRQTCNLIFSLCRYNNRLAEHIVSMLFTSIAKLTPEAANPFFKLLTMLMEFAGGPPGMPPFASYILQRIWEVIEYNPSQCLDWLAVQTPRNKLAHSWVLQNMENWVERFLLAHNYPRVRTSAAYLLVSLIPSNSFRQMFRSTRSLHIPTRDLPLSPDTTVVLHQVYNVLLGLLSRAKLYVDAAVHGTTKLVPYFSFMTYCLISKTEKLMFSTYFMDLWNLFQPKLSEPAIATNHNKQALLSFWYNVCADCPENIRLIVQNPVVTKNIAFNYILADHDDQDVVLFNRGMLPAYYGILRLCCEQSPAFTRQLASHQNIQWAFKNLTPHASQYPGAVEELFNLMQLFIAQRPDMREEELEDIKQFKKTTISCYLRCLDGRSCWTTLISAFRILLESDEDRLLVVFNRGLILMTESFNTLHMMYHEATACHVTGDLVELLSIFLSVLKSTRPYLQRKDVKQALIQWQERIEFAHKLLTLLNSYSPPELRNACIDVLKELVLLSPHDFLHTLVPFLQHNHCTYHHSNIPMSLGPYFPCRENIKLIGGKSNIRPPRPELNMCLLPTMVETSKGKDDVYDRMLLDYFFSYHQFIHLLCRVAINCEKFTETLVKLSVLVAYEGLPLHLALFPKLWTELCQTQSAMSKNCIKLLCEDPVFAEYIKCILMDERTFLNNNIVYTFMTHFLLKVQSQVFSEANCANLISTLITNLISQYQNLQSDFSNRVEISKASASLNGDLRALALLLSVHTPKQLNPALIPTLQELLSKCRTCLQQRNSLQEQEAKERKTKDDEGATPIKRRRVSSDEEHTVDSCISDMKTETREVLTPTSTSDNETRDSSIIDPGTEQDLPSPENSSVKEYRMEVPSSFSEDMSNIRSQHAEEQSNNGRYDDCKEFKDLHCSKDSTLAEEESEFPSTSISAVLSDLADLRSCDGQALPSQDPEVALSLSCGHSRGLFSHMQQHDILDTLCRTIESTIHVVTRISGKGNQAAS
Outline: (§1)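 HEK293T lysate, 495 µg per sample in Tris/CHAPS/IGEPAL buffer with protease inhibitors, was treated in triplicate with fragment at 200 µM or vehicle for 3 h and then with Biotin-Ahx-Ub-VS at 0.5 µM final for 1 h. Labelled DUBs were NeutrAvidin-enriched, digested with LysC and trypsin, and run by diaPASEF LC-MS/MS. Spectronaut label-free quantities were global-median-normalised, and values are average log2 fragment/vehicle ratios by unpaired t-test on proteins with ≥2 unique peptides.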

USP36 = molecular target: T1, USP36 (UniProt Q9P275)
T1 sequence (whole entry): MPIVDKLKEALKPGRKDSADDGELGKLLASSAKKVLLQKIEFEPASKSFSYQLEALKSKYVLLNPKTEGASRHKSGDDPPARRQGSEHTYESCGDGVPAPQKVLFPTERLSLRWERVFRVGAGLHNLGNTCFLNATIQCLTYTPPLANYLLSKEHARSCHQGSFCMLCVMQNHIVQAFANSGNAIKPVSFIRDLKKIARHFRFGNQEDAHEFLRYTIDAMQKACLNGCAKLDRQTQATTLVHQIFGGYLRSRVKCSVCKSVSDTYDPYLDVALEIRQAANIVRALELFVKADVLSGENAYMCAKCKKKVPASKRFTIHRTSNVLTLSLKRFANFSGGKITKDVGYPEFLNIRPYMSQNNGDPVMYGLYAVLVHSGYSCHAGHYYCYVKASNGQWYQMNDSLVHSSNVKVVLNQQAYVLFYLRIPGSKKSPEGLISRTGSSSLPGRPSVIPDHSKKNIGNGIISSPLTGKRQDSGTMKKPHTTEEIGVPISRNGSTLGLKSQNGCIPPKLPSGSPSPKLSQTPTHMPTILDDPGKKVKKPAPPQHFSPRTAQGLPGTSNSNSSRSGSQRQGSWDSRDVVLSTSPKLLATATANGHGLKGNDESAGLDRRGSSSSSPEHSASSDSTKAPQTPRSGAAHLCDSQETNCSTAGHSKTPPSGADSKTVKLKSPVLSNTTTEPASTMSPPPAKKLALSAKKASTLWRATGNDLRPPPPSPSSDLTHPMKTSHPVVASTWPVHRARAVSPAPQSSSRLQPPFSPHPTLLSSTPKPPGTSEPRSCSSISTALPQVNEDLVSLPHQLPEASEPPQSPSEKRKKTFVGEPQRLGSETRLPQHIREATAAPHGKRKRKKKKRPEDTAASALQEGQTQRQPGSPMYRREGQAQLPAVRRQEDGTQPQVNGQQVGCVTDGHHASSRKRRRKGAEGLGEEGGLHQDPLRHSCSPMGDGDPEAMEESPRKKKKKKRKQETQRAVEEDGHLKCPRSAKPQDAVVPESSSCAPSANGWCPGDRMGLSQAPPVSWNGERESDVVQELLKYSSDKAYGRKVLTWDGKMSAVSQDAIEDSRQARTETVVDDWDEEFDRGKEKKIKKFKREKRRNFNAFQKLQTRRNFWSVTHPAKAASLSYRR
Outline: as §1

USP38 = molecular target: T2, USP38 (UniProt Q8NB14)
T2 sequence (whole entry): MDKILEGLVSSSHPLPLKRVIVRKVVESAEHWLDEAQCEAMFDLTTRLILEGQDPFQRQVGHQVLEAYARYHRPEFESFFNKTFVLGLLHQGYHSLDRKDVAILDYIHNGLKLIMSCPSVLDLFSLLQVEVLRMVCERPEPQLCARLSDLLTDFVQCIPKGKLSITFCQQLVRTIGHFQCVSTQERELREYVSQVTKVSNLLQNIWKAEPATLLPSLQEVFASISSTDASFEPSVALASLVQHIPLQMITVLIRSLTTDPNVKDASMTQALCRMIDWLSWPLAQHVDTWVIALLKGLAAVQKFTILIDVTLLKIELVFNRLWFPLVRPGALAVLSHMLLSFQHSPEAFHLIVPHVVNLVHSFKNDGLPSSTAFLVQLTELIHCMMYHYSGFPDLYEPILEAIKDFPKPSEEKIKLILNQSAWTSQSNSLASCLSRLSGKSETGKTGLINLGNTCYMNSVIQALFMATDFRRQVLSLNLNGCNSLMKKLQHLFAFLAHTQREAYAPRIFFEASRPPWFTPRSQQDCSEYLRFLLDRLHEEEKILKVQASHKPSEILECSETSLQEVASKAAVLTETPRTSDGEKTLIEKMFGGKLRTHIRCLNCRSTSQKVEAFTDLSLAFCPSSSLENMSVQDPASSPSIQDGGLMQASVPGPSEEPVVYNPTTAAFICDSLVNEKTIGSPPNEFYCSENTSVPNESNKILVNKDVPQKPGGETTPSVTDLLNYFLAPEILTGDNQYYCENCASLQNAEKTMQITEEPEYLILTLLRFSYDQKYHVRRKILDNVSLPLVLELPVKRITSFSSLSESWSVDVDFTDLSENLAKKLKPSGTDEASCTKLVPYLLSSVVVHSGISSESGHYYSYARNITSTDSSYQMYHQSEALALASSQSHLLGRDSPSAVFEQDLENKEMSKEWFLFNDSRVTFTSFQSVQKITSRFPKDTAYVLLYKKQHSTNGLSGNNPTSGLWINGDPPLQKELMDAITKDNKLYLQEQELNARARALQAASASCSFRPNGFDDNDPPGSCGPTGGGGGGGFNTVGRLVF
Outline: as §1

USP39 = molecular target: T3, USP39 (UniProt Q53GS9)
T3 sequence (whole entry): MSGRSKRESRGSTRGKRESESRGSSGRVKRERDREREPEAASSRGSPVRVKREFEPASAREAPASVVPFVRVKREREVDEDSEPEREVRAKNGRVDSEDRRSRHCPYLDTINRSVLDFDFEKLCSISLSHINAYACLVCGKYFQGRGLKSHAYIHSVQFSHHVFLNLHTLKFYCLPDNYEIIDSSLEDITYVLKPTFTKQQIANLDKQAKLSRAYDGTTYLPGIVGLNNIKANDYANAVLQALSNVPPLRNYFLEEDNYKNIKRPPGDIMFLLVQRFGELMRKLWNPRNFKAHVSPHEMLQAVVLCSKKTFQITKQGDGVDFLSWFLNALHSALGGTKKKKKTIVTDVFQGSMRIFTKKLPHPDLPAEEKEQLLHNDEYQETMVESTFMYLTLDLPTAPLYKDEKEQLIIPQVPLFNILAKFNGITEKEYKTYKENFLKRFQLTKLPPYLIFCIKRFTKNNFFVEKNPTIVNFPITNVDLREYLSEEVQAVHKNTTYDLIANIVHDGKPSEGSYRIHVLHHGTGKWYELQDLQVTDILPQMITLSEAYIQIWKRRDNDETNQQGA
Outline: as §1

USP4 = molecular target: T4, USP4 (UniProt Q13107)
T4 sequence (whole entry): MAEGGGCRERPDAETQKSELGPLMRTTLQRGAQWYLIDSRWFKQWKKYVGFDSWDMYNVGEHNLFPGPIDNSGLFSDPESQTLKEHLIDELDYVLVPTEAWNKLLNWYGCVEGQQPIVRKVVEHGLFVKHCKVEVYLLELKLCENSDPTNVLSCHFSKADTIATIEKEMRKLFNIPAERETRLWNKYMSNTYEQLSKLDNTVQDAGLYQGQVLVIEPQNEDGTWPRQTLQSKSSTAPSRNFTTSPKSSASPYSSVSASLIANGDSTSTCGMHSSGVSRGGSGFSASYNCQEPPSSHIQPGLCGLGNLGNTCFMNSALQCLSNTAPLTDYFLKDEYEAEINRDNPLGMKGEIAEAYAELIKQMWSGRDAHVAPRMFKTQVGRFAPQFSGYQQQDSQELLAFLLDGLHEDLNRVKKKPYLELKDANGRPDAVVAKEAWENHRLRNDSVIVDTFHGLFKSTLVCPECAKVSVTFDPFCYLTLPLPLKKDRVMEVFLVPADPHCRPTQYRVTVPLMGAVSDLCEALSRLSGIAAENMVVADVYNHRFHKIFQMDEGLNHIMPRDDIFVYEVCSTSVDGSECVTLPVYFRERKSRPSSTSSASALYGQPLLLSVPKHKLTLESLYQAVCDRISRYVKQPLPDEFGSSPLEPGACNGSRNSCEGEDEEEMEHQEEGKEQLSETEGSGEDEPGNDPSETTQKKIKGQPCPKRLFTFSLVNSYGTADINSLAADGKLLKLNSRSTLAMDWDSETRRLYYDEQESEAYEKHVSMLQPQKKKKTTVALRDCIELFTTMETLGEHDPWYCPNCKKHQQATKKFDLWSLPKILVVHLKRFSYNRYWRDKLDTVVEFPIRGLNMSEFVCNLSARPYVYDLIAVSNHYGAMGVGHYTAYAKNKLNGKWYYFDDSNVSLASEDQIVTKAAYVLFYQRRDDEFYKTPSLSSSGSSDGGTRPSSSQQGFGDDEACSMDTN
Outline: as §1

Measured: log2 ratio of Biotin-Ahx-Ub-VS probe labelling

O=C(CCl)N1CCCCCC1c1ncon1 (stereo not given)
inactive: USP34 0.0612 | USP36 -0.0657 | USP38 0.0218 | USP39 -0.043 | USP4 -0.0581
